# Screening data from PubChem BioAssay.
# Six1-Eya2 inh – qHTS Assay for Inhibitors of the Six1/Eya2 Interaction; AlphaScreen GST-Six1/His-Eya2 binding, biochemical; hits give low values; activity change, % (no concentration beside the values); hit rate 0.56% among 360,000; in the data active = activity change below about -65%; inconclusive = mostly about -30% to -63%; note: % is set by controls: 0 for no effect and ±100 for the full control effect
#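 GST-Six1 + His-Eya2 (5X stock: 250/500 nM); Tris pH 8.0, 300 mM NaCl, 0.05% BSA, 0.02% Tween 20; GSH donor/Ni acceptor beads; 1 h 37 °C dark; AlphaScreen readout.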
# CtBP-E1A blk – qHTS Assay for Inhibitors of the CtBP/E1A Interaction | CtBP / adenovirus E1A interaction (AlphaScreen) | AlphaScreen GST-E1A/His-CtBP binding, 1536-well; hits give low values | activity change, % (test concentration not listed) | hit rate 0.49% among 340,000 | AID 651724, 2012; in the data active = activity change below about -65%; inconclusive = mostly about -30% to -63%; note: % is set by controls: 0 for no effect and ±100 for the full control effect
#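 GST-E1A and His-tagged CtBP (125 nM each as 5X stock) were preincubated with pin-transferred compound for 2 h at 37 °C in the dark, then glutathione donor and nickel acceptor beads were added for 1 h before AlphaScreen reading.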
# Gal4-VP16 FLuc – VP16 counterscreen qHTS for inhibitors of ROR gamma transcriptional activity. Drosophila S2 Gal4-VP16 UAS-luciferase, luminescence, 20 h. Potency, µM (top dose mostly 53.6 µM), inactives show at the highest dose activity, negative = inhibition, usual class: inhibitors. hit rate 3.5% among 310,000;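 note: Gal4-VP16 expression switched on by copper sulfate through the metallothionein promoter; potency is the fitted concentration of half-maximal effect; % is set by controls: 0 for no effect and ±100 for the full control effect; nearly all actives have a fitted effect of over 50% in size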
# RORgamma inh – qHTS for inhibitors of ROR gamma transcriptional activity; Nuclear receptor ROR-gamma (Mus musculus), P51450; Drosophila S2 Gal4-RORgamma UAS-luciferase reporter, 20 h; Potency, µM (titrated, usually from 53.6 µM), without a hit: at the top dose activity change, negative = inhibition, actives largely listed as inhibitors; hit rate 5.4% among 310,000; note: potency is the fitted concentration of half-maximal effect; % is set by controls: 0 for no effect and ±100 for the full control effect; nearly all actives have a fitted effect of over 60% in size
#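 A Gal4/UAS one-hybrid system in insect cells: metallothionein-promoter Gal4–ROR gamma fusion plus Photinus luciferase reporter. Copper sulfate 700 uM final, 20 hr ambient incubation, luminescent detection after 10 min with reagent.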
# CBFb RUNX1 block – qHTS Assay for Compounds Blocking the Interaction Between CBF-beta and RUNX1 for the Treatment of Acute Myeloid Leukemia; 230,000 tested, under 10 active; AlphaScreen CBFb-His/RUNX1-biotin binding, biochemical; Runt-related transcription factor 1 (Homo sapiens) + Core-binding factor subunit beta …; AID 1477, 2009; Potency, µM (highest dose often 59.8 µM), for the others: at the highest dose activity, negative = inhibition, actives largely listed as inhibitors; note: % of control where 0% means no effect
#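 CBFb-His/RUNX1-biotin, 30 nM each, preincubated 20 min RT; compound 15 min RT; Ni + streptavidin beads 50 ng each, 90 min RT; AlphaScreen read.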
# MBNL1 CUG block – qHTS Assay for Inhibitors of MBNL1-poly(CUG) RNA binding. Muscleblind-like protein 1 (Homo sapiens), Q9NR56. TR-FRET MBNL1-His/biotin-(CUG)12 binding, 665/545 ratio. Potency, µM (highest dose often 57.5 µM), without a hit: top-dose activity change, negative = inhibition, actives largely listed as inhibitors. hit rate 0.036% among 280,000; active = well fitted inhibition curve with a large enough effect in the signal ratio, with a control signal flat, not every such curve was filed as active; inconclusive = small, poorly fitted or top-dose-only effect, or effect the other way, or a change in a side signal; inactive = no such curve, though single readings can be large or run the other way; the % refers to the signal ratio; note: potency is the fitted concentration of half-maximal effect; % is set by controls: 0 for no effect and ±100 for the full control effect
# Target sequence (Q9NR56 whole entry, looked up): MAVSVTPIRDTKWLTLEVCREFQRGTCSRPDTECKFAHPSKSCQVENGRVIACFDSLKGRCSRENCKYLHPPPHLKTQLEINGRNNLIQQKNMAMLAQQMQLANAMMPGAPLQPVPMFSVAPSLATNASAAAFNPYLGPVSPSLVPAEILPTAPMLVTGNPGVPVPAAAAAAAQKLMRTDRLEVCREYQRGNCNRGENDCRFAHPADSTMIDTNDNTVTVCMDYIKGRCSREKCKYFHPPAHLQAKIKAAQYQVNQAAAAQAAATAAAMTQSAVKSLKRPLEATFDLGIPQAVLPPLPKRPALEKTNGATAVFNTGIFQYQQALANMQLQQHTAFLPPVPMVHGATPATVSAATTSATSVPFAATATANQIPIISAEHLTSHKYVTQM
#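 Inhibition of protein-RNA binding appears as loss of TR-FRET between terbium anti-His antibody on MBNL1-His and streptavidin-XL665 on biotin-(CUG)12. Activity is normalized to buffer-only and uninhibited-complex controls.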
# The depositor's hits bear a star; ? = inconclusive; nt = no result shown; [ ] = dose if it differs, or a comment. This is a sample that favours compounds with a hit; in the whole collection about 5.5% have one here. Unless noted, calls come from the whole dose curve; as a rule, active = well fitted curve in the direction sought with a large enough effect; inconclusive = small, poorly fitted or top-dose-only effect, or another doubt; inactive = no such curve, though single readings can be large; an effect the other way counts as inactive or inconclusive.
SMILES,Six1-Eya2 inh,CtBP-E1A blk,Gal4-VP16 FLuc,RORgamma inh,CBFb RUNX1 block,MBNL1 CUG block
Cc1nc2c3ccccc3nc(NNC(=O)CCC(=O)N3CCCC(C)C3)n2n1 (stereo unspecified),-16,nt,8%,2%,nt,1%
CCn1c(SCc2ccc(Cl)cc2Cl)nc2nc3c(cc2c1=O)CCCC3,2,6,6%,7.1µM*,0%,-14%
NS(=O)(=O)c1ccc(Sc2nc3ccccc3s2)c([N+](=O)[O-])c1,-1,-3,10µM*,-33%,-2%,?
CCCCOc1ccc(C(=O)NC(=S)Nc2ccc(CN3CCOCC3)cc2)cc1,7,10,1%,?,-2%,-7%[11.5 µM]
Cc1ccc(-c2nc3cc(C)ccc3o2)cc1,3,5,14µM*,11µM*,6%,1%
CCOc1ccccc1/C=N/Nc1ccnc(=O)[nH]1,-6,-16,3%,-30%,nt,2%
CC(C)(C)n1nnnc1C(c1cccs1)N1CCN(c2ccccc2)CC1 (stereo unspecified),9,7,11%,4%,11%,-8%
CC(C)(C)NC(=S)NCC1CC1,3,nt,?,7.1µM*,4%,-6%
CCOC(=O)c1ccc(NC(=O)c2nc[nH]c2C(=O)NC)cc1,2,1,-28%,10µM*,-2%,4%
CC(C)(C)c1ccc(C(=O)CC(Sc2ccc(Cl)cc2)C(=O)O)cc1 (stereo unspecified),-4,1,6.3µM*,1.6µM*,2%,-6%
O=C(COC(=O)c1ccc(Br)o1)Nc1cccc(S(=O)(=O)N2CCOCC2)c1,-9,-1,nt,nt,nt,nt
Cc1ccc(/C=N/NC(=O)c2nnn(-c3nonc3N)c2-c2ccccc2)o1,-8,-2,?,10µM*,nt,?
CC(C)C(N)c1csc(Nc2ccc(C(=O)NCCCO)cn2)n1 (stereo unspecified),?,-75*,nt,nt,nt,nt
CCOc1ccc(CC(=O)N2N=C(C)CC2(O)C(F)(F)F)cc1 (stereo unspecified),-6,-1,5µM*,1.6µM*,-3%,9%
Cc1cc(C)n(-c2nc3ccccc3c(=O)n2OCCOc2ccccc2)n1,-1,0,14µM*,?,-6%,-17%
Cc1noc(C)c1C(=O)Nc1ccc(N(C)C)cc1,-6,-23,-9%,4%,nt,-7%
CC(OC(=O)c1ccc(-c2ccc(O)cc2)cc1)C(=O)NC1CCCCC1C (stereo unspecified),-1,-9,nt,nt,nt,nt
CCCn1c(=O)c(C(=O)NCCc2ccc(Cl)cc2)c(O)c2ccccc21,2,-11,?,14µM*,nt,-4%
CC(C)C[C@@H](CO)NS(=O)(=O)c1cc(Cl)ccc1F,5,5,nt,nt,nt,nt
O=C(CC1CC2CCC1C2)Nc1nc(-c2ccccn2)cs1 (stereo unspecified),?,?,13µM*,3.2µM*,?,7%
COc1cccc(NC(=S)NN=C2CCC(C(C)(C)C)CC2)c1 (stereo unspecified),?,-26,3%,?,-12%,5%
Cc1cccc(C)c1NC(=S)NN(Cc1ccccc1)c1ccccc1,4,6,?,5µM*,-5%,-1%
COc1ccc(/C=C/C(=O)NNC(=O)c2cc(C)oc2C)cc1,-1,-8,nt,nt,nt,nt
N#CCCN(CCC#N)S(=O)(=O)c1ccc(C(=O)Nc2nnc(C3=COCCO3)o2)cc1,-21,nt,-4%,-26%,-17%,-17%
CC(/C=N/n1c(-c2cc(C)[nH]n2)n[nH]c1=S)=C\c1ccco1,-14,0,-5%,20%,-25%,6%
Cc1nc2ccccc2n1CC(O)COc1ccc(Br)cc1 (stereo unspecified),7,11,14µM*,?,4%,4%
